Pf apPOL inh: Pf-apPOL inhibitors, biochemical, fluorescence | Plasmodium falciparum apicoplast DNA polymerase (apPOL) | inhibition, % at 10 µM | 210,000 tested, 0.25% active | Recombinant Pf-apPOL, molecular beacon fluorescence, 1.5 h
mHTT CaM bind: mutant huntingtin-calmodulin interaction inhibitors – biochemical, AlphaScreen, primary screen | AlphaScreen His-mHTT/GST-CaM binding, luminescence | inhibition, % at 15 µM | 190,000 tested, 3.6% active;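 also: 0% = both proteins with DMSO and 100% = one protein alone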
* marks the source's active call; other numbers are inactive results; / = no result given. Rows were chosen to be rich in hits. Some 3.5% of all compounds tested hit in one or more screens of this group. Rule as the data show it: active = inhibition above about 50%; inactive = the rest.

SMILES | Pf apPOL inh | mHTT CaM bind
CCn1c(N2CCC(C(=O)NCCC3=CCCCC3)CC2)cc(=O)n(C)c1=O | 5 | 51*
CC1(C)CC(=O)C2=C(C1)c1c(ccc3ncccc13)NC2c1cccc(Br)c1 (stereo not given) | -2 | -3
O=C1Nc2ccc(F)cc2/C1=C/c1ccccc1F | -7 | 21
CCc1ccc(N2N=C(C)/C(=C\c3ccc(N(C)C)cc3)C2=O)cc1 | -1 | 70*
CC(=O)N(C1=C(N2CCCC2)C(=O)c2ccccc2C1=O)c1ccc(F)c(F)c1 | -4 | 100*
COc1ccc([C@H]2C=C3CNS(=O)(=O)[C@H]3C[C@H]2OC(=O)c2ccc(Cl)cc2)cc1 | -6 | 60*
Cc1ccc(Cn2c(=O)cc(C(=O)NCc3ccccc3Cl)c3ccccc32)cc1 | 12 | 78*
CCOC(=O)c1cccc(NC(=O)C2CCN(c3nccc(C)n3)CC2)c1 | 3 | 2
COc1ccc(C(Nc2cc(C)ccn2)c2ccc3ccc(C)nc3c2O)cc1OC (stereo not given) | -55 | 96*
Cc1ccc2c(c1)N(c1cccc(Cl)c1)C=C(C#N)S2(=O)=O | 0 | -3
COc1ccc(C2C(=C(O)c3ccc4c(c3)CC(C)O4)C(=O)C(=O)N2CCCN(C)C)cc1OC (stereo not given) | -3 | -1
CCCC1c2cccn2CCN1C(=O)Nc1ccc(F)c(Cl)c1 (stereo not given) | -2 | 83*
CC1CCN(C(=O)COc2ccc(C(C)C)cc2)CC1 | 0 | -10
O=[N+]([O-])c1ncn(CNc2cc(Br)cc3cccnc23)n1 | -2 | 65*
COc1cccc(OC)c1C(=O)NCC1COC2(CCCCC2)O1 (stereo not given) | -6 | -9
COCCCNC(=O)c1cnn2c(C)c(Cc3ccccc3Cl)c(C)nc12 | -28 | 10
Nc1ccc(-c2nc3ccc(-c4ccc5nc(-c6ccc(N)cc6)[nH]c5c4)cc3[nH]2)cc1 | -3 | 100*
O=C(Nc1cccc(F)c1)c1ccc(N2CCC(NCc3ccccc3O)C2)nc1 (stereo not given) | -2 | 9
O=C(NCc1ccco1)Nc1ccc2snnc2c1 | -2 | 4
CCCCN(C)C(=O)c1cc2c(n1C)CCN(Cc1cccc(F)c1)C2 | -6 | 45
CCn1c(CCNC(=O)c2ccccc2)nc2c(C)cccc2c1=O | -6 | 24
O=C(Cc1cc(-c2cc3ccccc3o2)on1)Nc1nccs1 | 3 | -3
Cc1cccc(NC(=O)CN2C(=O)C(c3ccc(F)cc3)=NC23CCCC3)c1C | -4 | 0
COc1cccc(/C=C2/NC(=O)N(Cc3ccc(F)cc3)C2=O)c1OCc1cccc(C(=O)O)c1 | -8 | 11
COc1cccc(NC(=O)CSc2nnc(Cc3ccccc3)n2C)c1 | 0 | 73*
SMILES | Pf apPOL inh | mHTT CaM bind
O=C(Cc1ccc(Br)cc1)Nc1ccc(S(=O)(=O)N2CCOCC2)cc1 | -3 | 10
COc1ccccc1C(=O)N1CCC(COc2ccccc2C(=O)N2CCCC2)CC1 | 2 | -6
c1ccc(Nc2nc(-c3ccc4c(c3)OCO4)cs2)nc1 | 4 | 37
COc1ccc(Cl)cc1NC(=O)NCCc1ccc(N(C)C)cc1 | -3 | 55*
O=C(Nc1ccc2c(c1)OCO2)N1CCCC1c1cccc(F)c1 (stereo not given) | -8 | 2
O=C(c1cc(Cl)cc(Cl)c1)N1CCC(=O)N([C@H](COCc2ccccc2)Cc2ccccc2)CC1 | -3 | 92*
CC1=NN(c2cc(Cl)ccc2Cl)C(=O)/C1=C/c1cccn1-c1ccc(S(N)(=O)=O)cc1 | 0 | 63*
COc1ccc2c(c1C)OC(=Cc1ccc3c(c1)OCO3)C2=O | -6 | -4
Cc1ccnc(Nc2nc(-c3sc(C)nc3C)cs2)c1 | 1 | 30
CS(=O)(=O)c1cccc2sc(N3CCN(C(=O)C4=COCCO4)CC3)nc12 | 3 | -3
COc1cc(/C=C2\C(=O)NN(c3ccc(F)c(Cl)c3)C2=O)ccc1O | 1 | 33
Cc1c(C)n(CC(O)CNCCCO)c2ccccc12 (stereo not given) | 3 | 15
Cc1ccc(-n2c(SCC(=O)Nc3ccc(C)c(Cl)c3)nc3c(c2=O)SCC3)cc1 | 0 | 9
O=C(NCc1ccc(N2CCOCC2)cc1)c1cc2cn(C3CC3)cc2s1 | 8 | 21
Cc1cccnc1NS(=O)(=O)c1ccc2[nH]c3c(c2c1)CCCC3 | -6 | 12

From PubChem BioAssay
